Experimental data from the supplement of paper PMC11417369.
The full ranking holds about 25,000 sequences; the median of “ln(normalized median fluorescence intensity)” is about 9.3, and the highest 2% start at about 10. For the sample, the highest values were picked, then their nearest neighbours and some sequences at random.

test system: PF3D7_0420300 AP2 domain 1 (GST-tagged); assay: gcPBM binding intensity (ln(normalized median fluorescence intensity)); higher = stronger DNA binding
Outline: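 Probes on an Agilent 4 × 180k array were primer-extended, double-stranded and 36 bp long, taken from intergenic genomic regions, with negative controls added. GST-tagged P. falciparum DNA-binding domains from E. coli, about 25 μg on average, were applied to the array for 1 h in 1× PBS containing 1% milk, 0.2 mg/ml BSA, 0.5% salmon testes DNA and 0.03% Triton X-100. Binding intensity, obtained after Alexa488 anti-GST antibody detection and a 488 nm scan, is the highest Masliner-normalised natural-log median intensity across replicate spots of either probe orientation.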

Row | Sequence | gcPBM binding intensity (ln)
1 | AATACAATTTTTAACACACACACAATAATACAGATA [CACACA_site4823] | 10.2
2 | ATAATATGAAAACACACACACACACTAATAAAAAAA [CACACA_site8617] | 10.2
3 | CAAACAAACAGACACACACACACACCCAAAAATGAT [CACACA_site2430] | 10.4
4 | TTTATATTATTTTAAACATGCACAAGTATAATTTAT [TGCATGCA_site233] | 8.97
5 | TTAAACTTGAGACACACACACACACGGATATAAAAA [CACACA_site6495] | 10.2
6 | TATAAGAAAAATAACACACACATAAACATATATACA [CACACA_site2785] | 10.2
7 | ATAATAAAAAAAAATGCACACATATATATATATATA [CACACA_site8766] | 9.21
8 | ATATATTATTTCTAGTGTACATACCCATATATAATA [XGTACX_site8902] | 9.46
9 | CAAAAGGATAGGCACACACACACACCGATATATATA [CACACA_site8685] | 10.2
10 | CAACAATTTCGTCATACACACATTCAGAATATAGAT [CACACA_site7166] | 9.68
11 | GAATAAAAAATTGGCACACATAAATATATGGATATA [CACACA_site3047] | 9.46
12 | AATATATATATATGTACACACTCCAATACATATACA [CACACA_site2682] | 9.42
13 | TTAATGGCAAAATAGGCACACACACCGATACATATA [CACACA_site8263] | 9.91
14 | TACAGACTAAAATACACACACACACGCACATATATA [CACACA_site7875] | 10.2
15 | TCAAATAATTTGTTGACACACACACCCACATACATA [CACACA_site8717] | 9.85
16 | GATATATATTAATATACACACACACCGATATATATA [CACACA_site8462] | 10
17 | CACAGATATATACATACACACATATATACACATATA [CACACA_site6323] | 9.72
18 | CACATACAGACATACACACACATATAGATTAATATA [CACACA_site6399] | 9.93
19 | AAAATACCCGGACACACACACATATATATATATATT [CACACA_site6137] | 9.96
20 | GGCCCAACTTCTTCTGACGAAAACGTAAATTGTGTG [XGTACX_negctrl_site533] | 9.22
21 | CATATAAATAAATACACACACACACGCCTTATAATT [CACACA_site7830] | 10.2
22 | CATATATACACATACACACACACACGGACACGCACA [CACACA_site6910] | 10.2
23 | ATCAAAAGAAAACACACACACATACAGATATATATA [CACACA_site5974] | 10.2

Row | Sequence | gcPBM binding intensity (ln)
24 | CATACACCCGGACACACACACACACCCATATATAAT [CACACA_site4494] | 10.3
25 | AATTAATAACAAAATAAACACACATATATAAATACA [CACACA_site8456] | 9.84
26 | AAAAAATATAAAAAAACACACAAAAAAAAAAAAAAA [CACACA_site1382] | 9.4
27 | CTCAACAAAATATGAGTGCATTGTTATTACATATAT | 9.32
28 | ATAAATTAAAAACACACACACATCTGGATACCCCTA [CACACA_site5780] | 10.1
29 | CGCGCACCCAGACACACACACACACCCATATATATA [CACACA_site2203] | 10.2
30 | TATACACATATATAAACACACAAAAAAAAAAAAAAA [CACACA_site7041] | 9.38
31 | CTAAAAATTTTAATTGCACACCACGTTGGACTATTT [CACACA_site1489] | 9.24
32 | TGGTAATACCCATACACACACACATACCCATATATA [CACACA_site5509] | 10.1
33 | AAAAAGTGATTAAAATGTACAAAATGCATAAAAGAA [XGTACX_site6625] | 9.6
34 | ACAAAAAAAAACGTGGTGCATTAATAATATTGTATA [GTGCAC_site9469] | 9.43
35 | ATATATATGAAACACACACACAAAAAAAAAAAAAAA [CACACA_site3647] | 9.69
36 | AAATTAAAAAAAAATAAATAAAAAAAAAAAAAAAAT [CACACA_negctrl_site1611] | 9.35
37 | AAAAAAAAATTGTGTACACATAATTATATCATATGT [CACACA_site4500] | 9.3
38 | TATATATATATATATATATATATATATATATATATT [CACACA_negctrl_site1440] | 8.8
39 | AATCTAATATAATGCACACATAAAAAAAAATCAAAC [CACACA_site3633] | 9.8
40 | ATGTGTATAATTAAATGTACATATATATATATATAT [XGTACX_site829] | 9.52
41 | ATACTAAATGAACACACACACATATATATATATAAT [CACACA_site4232] | 10.1
42 | CATATAAATAGACACACACACACATATAAATAAATA [CACACA_site7156] | 10.3
43 | AACACAAATAAGTATTTGGATTATATTACATTTATA [CACACA_negctrl_site465] | 9.18
44 | TTTCATTTCACAGACACACACACACCCTATATTTCC [CACACA_site3906] | 10.2
45 | TTATATTAAACAAACACACACATATATATATATATA [CACACA_site2382] | 9.53
46 | ATATAATATGTTGAATGTACTTAAAAAAATGTATCT [XGTACX_site5385] | 9.21

Row | Sequence | gcPBM binding intensity (ln)
47 | AATAATATTAATAAAAGTACATGTGTAATATATATA [XGTACX_site5922] | 9.51
48 | CATATATACGCATACACACACACACCCACACCCACA [CACACA_site1725] | 10.2
49 | TAAATTAAAAAACACACACACAAAAAAAAAAAAAAA [CACACA_site2263] | 10
50 | TAAAAATTGAAGCACACACACAAAAGAAATACAATA [CACACA_site1113] | 10.2
51 | TTATGGTTATACATATGTACATATATATATATATAT [XGTACX_site1494] | 9.29
52 | AAAAAAAAAAAAAACACACACACACGCATAAATATA [CACACA_site6217] | 10.1
53 | AAAAAAAAAAAAAACACACACACAAAATAAACAAAC [CACACA_site2720] | 10.3
54 | CAAACATTTTAATGTACACACACCCACAGACAAACA [CACACA_site5522] | 9.78
55 | CTAGCAAATACATACACACACACACCGATACAGATA [CACACA_site5853] | 10.2
56 | TATGAACACAGACACACACACAAAAAAAAAAAAAAA [CACACA_site7037] | 9.27
57 | TAGTATAATATGAACACACACACACCGACAAAAAAA [CACACA_site5151] | 9.99
58 | TAAACACCCATATAAACACACATATAAACACCCATA [CACACA_site5382] | 9.84
59 | TAAATATATAAATACACACACATACACAAAAAAAAA [CACACA_site5890] | 10.1
60 | ATTATAAATAAAATATGTACATATGTATAAATACAT [XGTACX_site4002] | 9.21
61 | CTTATATATACATATACACACACACCCATATATATA [CACACA_site8705] | 10.1
62 | AATTCATTATATATACGTACATATTTCTGTATAAAA [XGTACX_site6371] | 9.24
63 | TATAACAAATAAAAATGTACATATATATAATATATA [XGTACX_site6173] | 9.38
64 | AGCTCTTGTCATTTTGCACACACACCGGTATAGGTT [CACACA_site5654] | 10.1
65 | AAAAAGAAAAAACTTACACACATATATACAGACATG [CACACA_site550] | 9.93
66 | CACAGACACGGACACACACACATATATATATATATA [CACACA_site5248] | 9.86
67 | AAAAAAAAAAAACACACACACACACTAATATATAAA [CACACA_site8302] | 10.2
68 | AAAAATTCAATAGGACGTACTAAAACATTCATTAAT [XGTACX_site1712] | 9.34
69 | TGCAACAAAATAAACACACACACACCCCCACAAAAA [CACACA_site3388] | 10.3

Row | Sequence | gcPBM binding intensity (ln)
70 | TATAGTTCTTCTATTTGTACATATATTATTATTTAA [XGTACX_site895] | 9.26
71 | TAAAACAATACTTTGTGCTTCTCTGGTTTTTTTTTT [GTGCAC_negctrl_site284] | 9.26
72 | TAAAAGAAAGCACATACACACACAAAAAAAAAAAAG [CACACA_site8159] | 10.2
73 | AATAAAAAGAAACACACACACACACCCATATATATA [CACACA_site3589] | 10.2
74 | TACTAGCAAATACATACACACACACCCATATACATA [CACACA_site9163] | 10.1
75 | TACATACAGAAACACACACACACATATATATATATA [CACACA_site2919] | 10
76 | AATTAAAAAAAATACACACACACATACACATATATA [CACACA_site3298] | 10.2
77 | AATAATGAATACACATGTACAAAAATTTTTCTTACT [XGTACX_site1962] | 9.41
78 | AAATATAAACGGCACACACACAAAAAAAGAAAAAAA [CACACA_site649] | 10.2
79 | CACATATATACACATACACACACACCCATACACCCA [CACACA_site8505] | 10.2
80 | GGACATTTTTATAAGGTGCACGGTTTTGATATTACT [GTGCAC_site9892] | 9.46
81 | CAAAAAAACAAACACACACACACACCGATATATATA [CACACA_site9218] | 10.2
82 | TATAAAATGACTATATATAATATTAAAAAAAAAAAA [TGCATGCA_negctrl_site387] | 9.11
83 | TACACCCATAGACACACACACACGCATAAAAAAAAA [CACACA_site8428] | 9.93
84 | TCATAGTATAAACACACACACACACCCATATATATA [CACACA_site8512] | 10.3
85 | CATAATACAGATAACACACACAATTATACATAAAAT [CACACA_site5742] | 10
86 | TCAAGAGTTATATAAACACACATACATACAGACATA [CACACA_site6998] | 9.6
87 | TATATTTATTTATATACACACACTTGTATAAAAAAT [CACACA_site2036] | 9.4
88 | AAATTTGGCAAACACACACACACACCCACACCCACA [CACACA_site8095] | 10.2
89 | GGTGGTAAAAAACCTGCATGTCGAAATATTAAATAC [TGCATGCA_site33] | 9.25
